Bioassay records deposited in PubChem by The Scripps Research Institute Molecular Screening Center.
FBW7 act: activators of human E3 ligase FBW7 | AlphaScreen FBW7–phospho-cyclin E peptide binding, activator screen | Q969H0 | actives 0.13% (n = 650,000) | AID 1259310 | normalized activity (activation), % at 26.1 µM; in the data active = normalized activity above about 1.9%;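 note: purified mutant Fbw7 with reduced substrate affinity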
Target sequence (Q969H0 whole entry, looked up): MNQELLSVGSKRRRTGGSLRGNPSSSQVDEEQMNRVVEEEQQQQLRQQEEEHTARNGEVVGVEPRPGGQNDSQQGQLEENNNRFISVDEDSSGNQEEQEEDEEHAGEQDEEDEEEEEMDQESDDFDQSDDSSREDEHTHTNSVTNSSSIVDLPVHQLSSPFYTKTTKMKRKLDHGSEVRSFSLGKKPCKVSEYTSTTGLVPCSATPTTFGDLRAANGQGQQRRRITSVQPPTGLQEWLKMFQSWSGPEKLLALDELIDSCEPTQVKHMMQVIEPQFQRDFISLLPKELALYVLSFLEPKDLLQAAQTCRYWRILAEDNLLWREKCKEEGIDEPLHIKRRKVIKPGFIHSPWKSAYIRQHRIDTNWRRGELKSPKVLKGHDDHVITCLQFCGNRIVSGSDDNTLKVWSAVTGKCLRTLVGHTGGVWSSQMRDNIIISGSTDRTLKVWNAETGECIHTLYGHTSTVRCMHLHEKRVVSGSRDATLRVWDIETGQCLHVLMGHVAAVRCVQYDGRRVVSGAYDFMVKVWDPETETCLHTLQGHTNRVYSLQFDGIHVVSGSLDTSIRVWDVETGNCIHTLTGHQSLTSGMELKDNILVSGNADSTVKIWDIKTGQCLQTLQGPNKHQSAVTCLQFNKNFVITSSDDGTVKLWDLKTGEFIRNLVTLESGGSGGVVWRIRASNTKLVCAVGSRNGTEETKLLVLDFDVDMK
MITF inh: human MITF inhibition, primary screen; inhibition, % at 2.6 µM; actives 0.91% (n = 650,000); AID 1259374; AlphaScreen MITF homodimerization, bead proximity signal; O75030; in the data active = inhibition above about 50%;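 note: 0% = vehicle wells with protein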
GPR151 ag: human GPR151 activation; Q8TDV0; PathHunter beta-arrestin GPR151 cells, luminescence; activation, % at 11.2 µM; actives 1% (n = 650,000); AID 1508602; in the data active = activation above about 4.9%;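 note: 0% = median of compound wells and 100% = cells with positive control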
TEAD-YAP inh: TEAD-YAP interaction inhibition | inhibition, % at 9.12 µM | HEK-TIYL cells, TEAD-Gal4/YAP UAS-luciferase luminescence | actives 1.4% (n = 640,000) | AID 1259422; in the data active = inhibition above about 32%;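 note: 0% = median of test compound wells and 100% = reference inhibitor wells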
Active calls of the source: *. Rows were chosen to be rich in hits. Some 3.5% of all compounds tested hit in one or more screens of this group.

`COC(=O)c1ccc(Nc2cc(C)nc3cc(Cl)ccc23)cc1` gave FBW7 act 0.1, MITF inh -1.9, GPR151 ag -0.3 and TEAD-YAP inh 49.2*.
Cc1cc(C)n(-c2cc(N3CCOCC3)ccc2[N+](=O)[O-])n1 was read as FBW7 act 0.1, MITF inh 11.8, GPR151 ag -0.4 and TEAD-YAP inh -4.9.
COc1ccccc1NC(=O)CSc1nnc(-c2ccncc2)n1-c1ccccc1C was read as FBW7 act 0.0, MITF inh 1.4, GPR151 ag 0.8 and TEAD-YAP inh 61.9*.
Cc1ccc(-n2nc3ccccc3n2)c(OC(=O)c2cccc([N+](=O)[O-])c2)c1 was read as FBW7 act 0.2, MITF inh 7.2, GPR151 ag -3.3 and TEAD-YAP inh -3.1.
Screening Cc1cc(C(=O)COC(=O)c2cccc(NS(C)(=O)=O)c2)c(C)n1Cc1ccccc1 returned FBW7 act 0.0, MITF inh -6.4, GPR151 ag -0.3 and TEAD-YAP inh 57.5*.
`CCCCC(=O)NC(c1ccc(N(CC)CC)cc1)c1ccc2cccnc2c1O` (stereo unspecified) gave FBW7 act -0.5, MITF inh 15.2, GPR151 ag 1.3 and TEAD-YAP inh 25.0.
`CCCCC(=O)N1CCN(c2cc(C)c(C(C)=O)cc2F)CC1` gave FBW7 act -0.1, MITF inh 0.6, GPR151 ag 0.5 and TEAD-YAP inh -4.0.
Nc1nc(N)nc(CCCn2c(-c3nonc3N)nc3ccccc32)n1 was read as FBW7 act 0.0, MITF inh 12.4, GPR151 ag -0.3 and TEAD-YAP inh 57.3*.
`COc1ccc(C(=O)Nc2sc3c(c2C(=O)O)CCC3)cc1` gave FBW7 act 0.0, MITF inh -2.9, GPR151 ag 0.5 and TEAD-YAP inh 39.6*.
`Cn1c(=O)[nH]c(=O)c2c1nc(Br)n2CCSc1nc2ccccc2[nH]1` gave FBW7 act -0.1, MITF inh 6.4, GPR151 ag -0.4 and TEAD-YAP inh 5.0.
Screening CC1=NN(c2nc3ccccc3o2)C(=O)/C1=C\N(C)C returned FBW7 act -0.4, MITF inh 3.7, GPR151 ag -5.4 and TEAD-YAP inh 92.4*.
O=C1C2C(c3ccccc3)OC3(C(=O)c4ccccc4C3=O)C2C(=O)N1c1ccccc1 (stereo unspecified) was read as FBW7 act 0.0, MITF inh -5.1, GPR151 ag 0.3 and TEAD-YAP inh -1.2.
For CC1=C(C(=O)OCCOc2ccccc2)C(c2cccc(Oc3ccccc3)c2)C2=C(CC(C)(C)CC2=O)N1 (stereo unspecified) the results were FBW7 act 0.4, MITF inh 9.0, GPR151 ag -1.0 and TEAD-YAP inh -15.2.
For O=C(N[C@H]1C[C@H]2C(=O)N[C@@H](CO)C(=O)N2C1)OCc1ccccc1 the results were FBW7 act 0.0, MITF inh 18.2, GPR151 ag -1.1 and TEAD-YAP inh -3.3.
Screening COC(=O)c1ccc(COC(=O)CCOc2ccccc2)cc1 returned FBW7 act 0.2, MITF inh -1.3, GPR151 ag 1.2 and TEAD-YAP inh -45.6.
Screening CCCNc1nc(N2CCOCC2)nc2c1ncn2-c1ccsc1 returned FBW7 act -0.5, MITF inh 20.0, GPR151 ag -1.2 and TEAD-YAP inh 49.5*.
Screening COCCOC(=O)c1[nH]c2c(c1C)C(=O)CC(c1ccc(N(C)C)cc1)C2 (stereo unspecified) returned FBW7 act 0.3, MITF inh -0.2, GPR151 ag 1.0 and TEAD-YAP inh -7.1.
Screening CCOCCn1ccc2c(OCC(=O)Nc3ccc(F)cc3F)cccc2c1=O returned FBW7 act 0.0, MITF inh 6.4, GPR151 ag 1.7 and TEAD-YAP inh 4.1.
Screening O=C(Nc1cc(-c2ccccc2OCc2ccccc2)ccn1)C1CCOC1 (stereo unspecified) returned FBW7 act -0.1, MITF inh 11.0, GPR151 ag 0.3 and TEAD-YAP inh 88.7*.
For COC(=O)c1nnn(-c2nonc2N)c1C(C)(C)C the results were FBW7 act 0.0, MITF inh 7.0, GPR151 ag -0.1 and TEAD-YAP inh -6.8.
Screening C=CCN1C(=O)/C(=C\c2ccc(-c3ccc(C(=O)O)cc3)o2)C(=O)NC1=S returned FBW7 act -0.1, MITF inh 17.2, GPR151 ag 0.1 and TEAD-YAP inh 0.2.
Screening Cc1c(C(=O)O)c(O)cc2c1C(=O)c1c(O)c([C@H]3O[C@H](CO)[C@@H](O)[C@H](O)[C@H]3O)c(O)c(O)c1C2=O returned FBW7 act -0.5, MITF inh 89.5*, GPR151 ag -1.5 and TEAD-YAP inh 0.0.
Screening Cn1cc(CNc2nncc(-c3ccc4ccccc4c3)n2)cn1 returned FBW7 act 0.1, MITF inh 8.7, GPR151 ag -1.1 and TEAD-YAP inh 33.6*.
`C/C(=N\NC(=O)c1ccccc1O)c1cccs1` gave FBW7 act 0.1, MITF inh 7.4, GPR151 ag -1.1 and TEAD-YAP inh 37.5*.
Screening CC(=O)NC1=NN(C(C)=O)C(C)(c2ccccc2)S1 (stereo unspecified) returned FBW7 act -0.2, MITF inh -4.1, GPR151 ag -0.6 and TEAD-YAP inh 61.4*.
Screening O=C(CSc1ccc2c(c1)OCCO2)c1c[nH]c2ccccc12 returned FBW7 act 0.0, MITF inh -14.5, GPR151 ag -1.1 and TEAD-YAP inh -41.6.
For CCCNc1ccc2ncc(-c3cccc(C(C)=O)c3)n2n1 the results were FBW7 act 0.1, MITF inh -15.5, GPR151 ag 0.1 and TEAD-YAP inh 34.2*.
Screening COc1cc(/C=C(\C(=O)c2ccc(C)cc2)c2nc3ccccc3o2)cc(OC)c1OC returned FBW7 act -0.1, MITF inh 8.5, GPR151 ag 0.8 and TEAD-YAP inh 68.9*.
Screening CN1CCN(c2ccc(-c3ccc(C(=O)NC4CC4)s3)cc2)CC1 returned FBW7 act 0.1, MITF inh 1.4, GPR151 ag -1.5 and TEAD-YAP inh 52.0*.
`O=C1c2cccc3cccc(c23)C(=O)N1CCN1CCCCC1` gave FBW7 act 0.0, MITF inh 7.0, GPR151 ag -0.1 and TEAD-YAP inh 67.6*.
For Cc1ccnc(NC(=O)COc2ccc(Br)cc2Cl)c1 the results were FBW7 act -0.1, MITF inh -5.8, GPR151 ag -1.6 and TEAD-YAP inh 92.9*.
`CS(=O)(=O)N(CC(=O)Nc1cccc(F)c1)c1ccccc1F` gave FBW7 act 0.5, MITF inh -4.2, GPR151 ag 4.7 and TEAD-YAP inh -1.4.
Screening COc1ccc(C2=CC(c3ccc(OC)cc3OC)n3ncnc3N2)cc1 (stereo unspecified) returned FBW7 act 0.1, MITF inh 15.6, GPR151 ag 0.6 and TEAD-YAP inh 55.5*.
Screening COc1ccc(CCN(C)C2CCCN(Cc3cnc(N)nc3)C2)cc1OC (stereo unspecified) returned FBW7 act 0.1, MITF inh 6.6, GPR151 ag 2.2 and TEAD-YAP inh -5.1.
`COC(=O)c1c(NC(=O)c2nn3c(C(F)(F)F)cc(-c4cccs4)nc3c2Cl)sc2c1CCC(C)C2` (stereo unspecified) gave FBW7 act -0.1, MITF inh 5.7, GPR151 ag 0.1 and TEAD-YAP inh -5.4.
For Cc1ccc2c(Cl)c(C(=O)Nc3ncccn3)sc2c1 the results were FBW7 act 0.6, MITF inh 2.6, GPR151 ag -3.9 and TEAD-YAP inh 50.6*.
Screening O=C(Nc1ccc(-c2ccccc2)cc1)c1ccncc1 returned FBW7 act 0.1, MITF inh 7.4, GPR151 ag 1.0 and TEAD-YAP inh -4.1.
